# Measured values published in the supplement of paper PMC9135407.
# Where “and” joins values, the source holds several entries; their conditions need not be identical. Identical values can stand only once. Counter-ions that a name gives are not always drawn. Among all 5,800 compounds or so, about 620 (11%) showed activity. Shown is part of a subset that was picked to be rich in actives. Unmarked numbers belong to inactive results.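 How the source made its calls: active = score above a cut-off or among the top three wells of a plate; in these data no inactive exceeds 0.85.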
# System: primary human hepatic stellate cells (donor 1)
# Assay: scaled lipid accumulation score (0 = DMSO-like, 1 = nortriptyline-like); higher = stronger HSC inactivation (lipid re-accumulation), active = hit call of the paper
# Conditions: 48 h
# [1] = library stock concentration: 1 mM
# [2] = library stock concentration: 3.33 mM
# [3] = library stock concentration: 6.1 mM
# [4] = library stock concentration: 10 mM
# [5] = library stock concentration: 80 uM
# [6] = library stock concentration: 400 uM
# [7] = library stock concentration: 2 mM
# [8] = library stock concentration: 8.9 mM
structure (smiles),measurement,setting,value
CCCCCCC=CCCCCCCCCCCOC(C)=O [11-cis Vaccenyl Acetate],scaled lipid accumulation score,[1],≤ 0
Nc1nc(Nc2ccc(S(N)(=O)=O)cc2)nn1C(=S)Nc1c(F)cccc1F [Cdk1/2 Inhibitor III],scaled lipid accumulation score,[2],0.782
CCCCC/C=C\C[C@@H](O)/C=C/C=C\C/C=C\CCCC(=O)O,scaled lipid accumulation score,library stock concentration: 100 uM,≤ -0.021
CCC(NC(C)C)C(O)c1ccc(O)c2[nH]c(=O)ccc12 (stereo unspecified) [Procaterol hydrochloride],scaled lipid accumulation score,[3],≤ 0
same,scaled lipid accumulation score,[4],≤ -0.006
CCc1cc2c(cc1CC)CC(NC[C@H](O)c1ccc(O)c3[nH]c(=O)ccc13)C2 [Indacaterol Maleate],scaled lipid accumulation score,[2],0.494
CCC(NC(C)C)C(O)c1ccc(O)c2[nH]c(=O)ccc12 (stereo unspecified) [Procaterol hcl],scaled lipid accumulation score,library stock concentration: 6.9 mM,≤ -0.006
CCc1cc2c(cc1CC)CC(NC[C@H](O)c1ccc(O)c3[nH]c(=O)ccc13)C2.O=C(O)C=CC(=O)O [Indacaterol Maleate],scaled lipid accumulation score,[4],1.15 (active)
O=C(O)c1cc2ccccc2[nH]1 [Indole-2-carboxylic acid],scaled lipid accumulation score,[4],≤ 0
Cc1nc2ccc(-n3ncc(C(=O)c4cc5ccccc5[nH]4)c3N)cc2[nH]1 [listing 1 of 2 here],scaled lipid accumulation score,[5],0.004
same,scaled lipid accumulation score,[6],≤ -0.001
same,scaled lipid accumulation score,[7],≤ 0
Cc1nc2ccc(-n3ncc(C(=O)c4cc5ccccc5[nH]4)c3N)cc2[nH]1 [listing 2 of 2 here],scaled lipid accumulation score,[4],0.907 (active)
CC(C)c1cc(C(C)C)c(CC(=O)NS(=O)(=O)Oc2c(C(C)C)cccc2C(C)C)c(C(C)C)c1 [Avasimibe],scaled lipid accumulation score,[2],≤ 0
same,scaled lipid accumulation score,[4],≤ 0
COc1cccc(NC(=O)/C=C/c2ccc(Cl)cc2)c1 [listing 1 of 2 here],scaled lipid accumulation score,[4],0.153
COc1cccc(NC(=O)/C=C/c2ccc(Cl)cc2)c1 [listing 2 of 2 here],scaled lipid accumulation score,[4],1.2 (active)
COc1cc(/C=C/c2ccc(Cl)cc2)cc(OC)c1,scaled lipid accumulation score,[1],≤ 0
CCCCC/C=C\CCCCCCCCCCCCC(=O)O [14(Z)-Eicosenoic Acid],scaled lipid accumulation score,[1],≤ 0
CN1CCN(C(=O)c2nc3ccc(Cl)cc3[nH]2)CC1,scaled lipid accumulation score,[4],0.076
CN1CCN(c2ccc3nc(-c4c(N)c5c(F)cccc5[nH]c4=O)[nH]c3c2)CC1 [Dovitinib (TKI-258) Dilactic Acid],scaled lipid accumulation score,[4],0.445
"CN1CCN(c2ccc3nc(-c4c(N)c5c(F)cccc5[nH]c4=O)[nH]c3c2)CC1 [Dovitinib (TKI-258, CHIR-258)]",scaled lipid accumulation score,[2],1.25 (active)
same,scaled lipid accumulation score,[4],1.13 (active)
CC(O)C(=O)O.CC(O)C(=O)O.CN1CCN(c2ccc3nc(-c4c(N)c5c(F)cccc5[nH]c4=O)[nH]c3c2)CC1 [Dovitinib (TKI-258) Dilactic Acid],scaled lipid accumulation score,[2],1.27 (active)
CN1CCN(c2ccc3nc(-c4c(N)c5c(F)cccc5[nH]c4=O)[nH]c3c2)CC1 [listing 1 of 2 here],scaled lipid accumulation score,[5],0.779
CCOc1ccc(-c2nc3ccc(-c4nc5ccc(N6CCN(C)CC6)cc5[nH]4)cc3[nH]2)cc1,scaled lipid accumulation score,[8],0.339
CN1CCN(c2ccc3nc(-c4c(N)c5c(F)cccc5[nH]c4=O)[nH]c3c2)CC1 [listing 2 of 2 here],scaled lipid accumulation score,[6],0.945 (active)
same,scaled lipid accumulation score,[7],1.11 (active)
same,scaled lipid accumulation score,[4],1.08 (active)
CC[C@@H]1Cn2c(c3nc(-c4ccccc4)nc-3n(C)c2=O)N1,scaled lipid accumulation score,[4],0.008
c1cnc2cc3c(cc2n1)[C@@H]1CNC[C@H]3C1 [Varenicline tartrate],scaled lipid accumulation score,[4],≤ 0
NC(=O)[C@@H]1CCCN1C(=O)[C@H](Cc1c[nH]cn1)NC(=O)[C@@H]1CCC(=O)N1,scaled lipid accumulation score,[4],≤ 0
CC[C@@H](C(=O)[C@@H](C)[C@@H](O)[C@H](C)CCc1ccc(C)c(O)c1C(=O)O)[C@H]1O[C@](CC)([C@H]2CC[C@](O)(CC)[C@H](C)O2)C[C@@H]1C [Lasalocid sodium],scaled lipid accumulation score,[4],0.665
CC[C@@H](C(=O)[C@@H](C)[C@@H](O)[C@H](C)CCc1ccc(C)c(O)c1C(=O)O)[C@H]1O[C@](CC)([C@H]2CC[C@](O)(CC)[C@H](C)O2)C[C@@H]1C [Lasalocid sodium salt],scaled lipid accumulation score,,0.439
COc1ccc(C2CC(c3c(O)cc(C)oc3=O)=NCCS2)c(OC)c1 (stereo unspecified),scaled lipid accumulation score,[4],0.164
CCCCC[C@](C)(O)/C=C/[C@H]1[C@H](O)CC(=O)[C@@H]1CCCCCCC(=O)O [15(S)-15-methyl Prostaglandin E1],scaled lipid accumulation score,[1],0.012
Cc1nnc(-c2ccc3occ(-c4ccc([S+](C)[O-])cc4)c3c2)o1 (stereo unspecified),scaled lipid accumulation score,[4],0.106
NC(=O)Cc1cccc(C(=O)c2ccccc2)c1N [Nepafenac],scaled lipid accumulation score,[2],≤ 0
same,scaled lipid accumulation score,[4],0.098
O=C(O)C1CSCN1 (stereo unspecified),scaled lipid accumulation score,[4],≤ 0
COc1c(OC)c2occc2c2oc(=O)ccc12 [Pimpinellin],scaled lipid accumulation score,[4],≤ 0
O=C(O)CCC/C=C/C[C@@H]1[C@@H](/C=C/[C@@H](O)COc2cccc(C(F)(F)F)c2)[C@H](O)C[C@@H]1O [5-trans Fluprostenol],scaled lipid accumulation score,[1],0.008
CC(C)COCC(CN(Cc1ccccc1)c1ccccc1)N1CCCC1.Cl (stereo unspecified),scaled lipid accumulation score,library stock concentration: 12.4 mM,0.96 (active)
c1ccc(CN(CC2=NCCN2)c2ccccc2)cc1 [Antazoline hydrochloride],scaled lipid accumulation score,,0.544
same,scaled lipid accumulation score,[4],0.11
c1ccc(CN(CC2=NCCN2)c2ccccc2)cc1 [Antazoline HCl],scaled lipid accumulation score,[2],≤ 0
same,scaled lipid accumulation score,[4],0.363
c1ccc(CN(CC2=NCCN2)c2ccccc2)cc1 [Antazoline phosphate],scaled lipid accumulation score,[4],0.143
CC(C)COCC(CN(Cc1ccccc1)c1ccccc1)N1CCCC1 (stereo unspecified) [Bepridil hydrochloride],scaled lipid accumulation score,,0.677
same,scaled lipid accumulation score,library stock concentration: 5 mM,0.569
same,scaled lipid accumulation score,[4],0.175 and 0.195
Nc1cc2c(ncn2CCOCP(=O)(O)O)c(=O)[nH]1 [PMEG hydrate],scaled lipid accumulation score,[4],≤ -0.055
COC1=C2C[C@@H](C)C[C@H](OC)[C@H](O)[C@@H](C)/C=C(\C)[C@H](OC(N)=O)[C@@H](OC)/C=C\C=C(/C)C(=O)NC(=CC1=O)C2=O [Geldanamycin],scaled lipid accumulation score,[2],0.54
same,scaled lipid accumulation score,[8],0.573
same,scaled lipid accumulation score,[4],0.493
CO[C@H]1/C=C\C=C(/C)C(=O)NC2=CC(=O)C(NCCN(C)C)=C(C[C@@H](C)C[C@H](OC)[C@H](O)[C@@H](C)/C=C(\C)[C@@H]1OC(N)=O)C2=O [17-DMAG (Alvespimycin) HCl],scaled lipid accumulation score,[2],0.404
CO[C@H]1C=CC=C(C)C(=O)NC2=CC(=O)C(NCCN(C)C)=C(C[C@@H](C)C[C@H](OC)[C@H](O)[C@@H](C)C=C(C)[C@@H]1OC(N)=O)C2=O.Cl [17-DMAG (Alvespimycin) HCl],scaled lipid accumulation score,[4],1.24 (active)
C=CCNC1=C2C[C@@H](C)C[C@H](OC)[C@H](O)[C@@H](C)C=C(C)[C@H](OC(N)=O)[C@@H](OC)C=CC=C(C)C(=O)NC(=CC1=O)C2=O [17-AAG (Tanespimycin)],scaled lipid accumulation score,[4],0.873 (active)
C=CCNC1=C2C[C@@H](C)C[C@H](OC)[C@H](O)[C@@H](C)/C=C(\C)[C@H](OC(N)=O)[C@@H](OC)/C=C\C=C(/C)C(=O)NC(=CC1=O)C2=O [17-AAG (Tanespimycin)],scaled lipid accumulation score,[2],0.613
CCCCC[C@H](O)/C=C/[C@@H]1[C@@H](C/C=C/CCCC(=O)O)[C@H](O)C[C@H]1O [5-trans Prostaglandin F2.beta.],scaled lipid accumulation score,[1],≤ 0
O=C1OC(O)C(c2cc3ccccc3s2)=C1Br (stereo unspecified),scaled lipid accumulation score,[1],0.04
O=C1O/C(=C/Br)CC[C@H]1c1cccc2ccccc12 [(S)-Bromoenol lactone],scaled lipid accumulation score,[1],0.103
COc1cc(OC)c(C(=O)CCCN2CCCC2)c(OC)c1 [Buflomedil HCl],scaled lipid accumulation score,[2],≤ 0
same,scaled lipid accumulation score,[4],≤ 0
COc1cc(C(=O)N2CCOCC2)cc(OC)c1OC [Trimetozine],scaled lipid accumulation score,library stock concentration: 7.1 mM,≤ 0
COc1cc(N)c(Cl)cc1C(=O)OCCN1CCCCC1,scaled lipid accumulation score,[4],≤ -0.007
COc1cc(C(=O)NCCCCCC(=O)O)cc(OC)c1OC [Capobenic acid],scaled lipid accumulation score,[3],≤ 0
COc1cc(OC)c(C(=O)CCCN2CCCC2)c(OC)c1,scaled lipid accumulation score,[4],≤ 0
COc1cc(C(=O)OCCCN2CCCN(CCCOC(=O)c3cc(OC)c(OC)c(OC)c3)CC2)cc(OC)c1OC.Cl.Cl [Dilazep dihydrochloride],scaled lipid accumulation score,[4],1.06 (active)
COc1cc(C(=O)OCCCN2CCCN(CCCOC(=O)c3cc(OC)c(OC)c(OC)c3)CC2)cc(OC)c1OC.Cl.Cl,scaled lipid accumulation score,[4],0.84 (active)
COc1cc(C(=O)OCCCN2CCCN(CCCOC(=O)c3cc(OC)c(OC)c(OC)c3)CC2)cc(OC)c1OC [Dilazep dihydrochloride],scaled lipid accumulation score,,0.164
COc1cc(N)c(Cl)cc1C(=O)OCCCN1CCCCC1,scaled lipid accumulation score,[4],0.126
COc1cc(OC)c(C(=O)CCCN2CCCC2)c(OC)c1 [Buflomedil hydrochloride],scaled lipid accumulation score,,0.025
COc1cc(C(=O)OCCC[NH+]2CCC[NH+](CCCOC(=O)c3cc(OC)c(OC)c(OC)c3)CC2)cc(OC)c1OC.[Cl-].[Cl-] [Dilazep hydrochloride],scaled lipid accumulation score,[4],0.951 (active)
CC1(C)CCCC2(C)C1CCC1(C)OC(=O)CC12 (stereo unspecified) [Sclareolide],scaled lipid accumulation score,[2],≤ 0
same,scaled lipid accumulation score,[4],0.09
NC(=O)c1ccc(N(C(N)=O)c2c(F)cccc2F)nc1-c1ccc(F)cc1F,scaled lipid accumulation score,[5],≤ -0.001
same,scaled lipid accumulation score,[6],≤ -0.001 and ≤ -0.005
same,scaled lipid accumulation score,[7],≤ -0.001 and 0.083
same,scaled lipid accumulation score,[2],≤ 0
same,scaled lipid accumulation score,[4],≤ 0 and 0.012 and ≤ -0.005
